Among all 38,000 compounds or so, about 1,200 (3.2%) showed an effect of 50% or more. The median lay at about -58%. The full list was thinned out, with strong results kept by preference.

In this assay the test system is Plasmodium falciparum. Briefly: Calibr Malaria Delayed Death Assay SOP. Type of assay: functional, organism-based. Details: scale not given: in the data most compounds retested in dose-response had high values. The following applies: concentration 4.99e-06 (unit not given; other assays of the set use mol/L).
Take `CN1C(=O)CC[C@]12CC[C@@H](NC(=O)NCc1cccnc1)CC2.O=C(O)C(F)(F)F`: the “Percent Effect” value is listed as -78.37%.

With `CN(C)c1cc(C(=O)NCC2(c3ccc(F)cc3)CC2)ccn1`, the “Percent Effect” value is -97.96%.

Regarding `CCN(CC)C(=O)C1CCN(c2ccc(Cl)cc2C#N)CC1`, the “Percent Effect” value is -152.7%. With `COc1ccccc1C(=O)Nc1c(F)c(C(=O)NCCC(C)C)nn1C` the figure was -92.84%; with `COC(=O)CC(C1=Cc2ccccc2OC1)c1oc(C)cc(=O)c1O` (centres undefined), -54.1%; with `CC(Nc1ccc(Br)cc1)c1nc(C2CC2)no1` (centres undefined), -70.57%.

On to `CSCC[C@H](NC(=O)CCn1ccc2c(Cl)cccc21)C(=O)O`, for which the “Percent Effect” value is -54.73%. With `CCn1cnnc1CNC(=O)NC(C)c1ccc(Cl)s1` (centres undefined), the “Percent Effect” value is -29.19%. With `CS(=O)(=O)CCNC(=O)Nc1sc2ccccc2c1Cl` the figure was -106.1%; with `O=C(c1ccc(-n2cnnc2)cc1)N1CCC(Nc2cccnn2)CC1`, -15.7%; with `N[C@@H]1CC[C@@H](Nc2nccc(CCC(F)(F)F)n2)C1`, -7.999%. With `Cc1ccc(S(=O)(=O)N2CCC(O)(CN(C)C)C2)cc1` (centres undefined) the figure was 49.75%; with `Cc1nonc1C1CCCN1Cc1ccc(C(=O)Nc2nccs2)cc1` (centres undefined), -15.94%; with `O=C(O)C(F)(F)F.O=C(c1c[nH]cn1)N1CCC(F)(F)C2(CCN(c3cccc(F)c3)C2)C1` (centres undefined), 85.76%.

Take `Fc1cccnc1Oc1cc(F)c(CN2CCCC2)c(F)c1`: the “Percent Effect” value is listed as 13.36%.

Regarding `COc1cc(CNC(C)c2ccc(F)c(F)c2)cc2c1OCCO2.O=C(O)C(=O)O` (centres undefined), the “Percent Effect” value is reported as -10.9%. Turning to `Cc1ccc(C(=O)N2CC[C@@]3(O)CCCC[C@H]3C2)cc1`, the “Percent Effect” value is reported as -98.64%. For the compound `CC1(C)CN(CCC(=O)NCc2cccc(Cl)c2)CC[C@]1(C)O`, the “Percent Effect” value turned out to be 51.99%. The figure for `CNC(=O)c1cn2cc(-c3cccc(Cl)c3)n(CC3CC3)c(=O)c2n1` is 19.26%; for `Cc1ccc2c(n1)N(CCN(C)C)CCN(Cc1c(C)noc1C)C2.O=C(O)C(F)(F)F.O=C(O)C(F)(F)F.O=C(O)C(F)(F)F` it is 61.92%. Consider `CC/N=c1\nc(NCC)nc2n1C(O)(Nc1ccc(C)cc1C)CS2` (centres undefined), for which the “Percent Effect” value was -60.63%. `CNS(=O)(=O)c1cccc(C(C)NCc2cccc(OC)c2)c1` (centres undefined): the “Percent Effect” value is reported as -0.2291%. As to `Cc1cc(C2CCCN2CC(=O)N(CCC#N)c2ccccc2F)on1` (centres undefined), the “Percent Effect” value is listed as -128.3%.

For `Cc1sc2ncnc(N3CCCC3Cn3cccn3)c2c1C` (centres undefined), the “Percent Effect” value was -55.32%. For `COc1cc(C)c(S(=O)(=O)CC(=O)N(C)C2CC2)cc1OC`, the “Percent Effect” value came out at -72.85%. With `NC(=O)CN(Cc1ccc(Br)cc1)C(=O)c1cccnc1` the figure was -140.6%; with `O=C(CCc1cc2n(n1)CCCN(CCc1ccccc1)C2)NC1CC1`, -74.1%; with `Cn1nccc1NC(=O)c1cccc(CN2C[C@H]3CC[C@@H](C2)N3)c1`, -132.7%.

Regarding `Cc1nnc(SC2CCc3ccccc3NC2=O)o1` (centres undefined), the “Percent Effect” value was -88.91%.

As for `Cc1ccc(N2CCC3(CCC(=O)N3Cc3ccncc3)CC2)nn1.O=C(O)C(F)(F)F`, the “Percent Effect” value is reported as -132.1%. For `Fc1cccc(N2CCCC3(CN(Cc4ccco4)CCO3)C2)c1.O=C(O)C(F)(F)F.O=C(O)C(F)(F)F` (centres undefined), the “Percent Effect” value was 40.81%. For `O=C(O)C(F)(F)F.O=S(=O)(c1cccs1)N1Cc2nc(CN3CCCC3)oc2C1`, the “Percent Effect” value is on record as -93.44%. With `Cc1cc(C)n(C2CN(CC(=O)N(C)Cc3ccc(C)o3)C2)n1` the figure was -1.347%; with `Cc1cc(CN(C)c2nc(-c3ccccn3)nc3c2CCNCC3)n[nH]1`, 68.42%; with `O=C(NCCc1ccccn1)C1=NN(c2ccccc2)C(=O)CN1`, -38.96%. Consider `CCN(Cc1csc(C)n1)c1cccc(CO)c1`, for which the “Percent Effect” value is recorded as -39.75%.

On to `CCN(CC)C[C@H]1CN2CC[C@H]1C[C@@H]2CNC(=O)c1ccco1`, for which the “Percent Effect” value is -99.74%. The figure for `CC(C)Nc1ncnc2c1CCN(C(=O)CC1CCCC1)CC2` is -30.46%. In the case of `O=C(C[S+]([O-])Cc1cccc(Cl)c1)NC1CCCC1` (centres undefined), the “Percent Effect” value is -107.7%. The figure for `O=C(N1CCCC(n2cncn2)C1)C1(c2cccc(F)c2)CCC1` (centres undefined) is -129.3%. In the case of `c1ccc(-c2nnc([C@H]3CCN(C4CCOCC4)C3)o2)cc1`, the “Percent Effect” value is on record as -0.6483%.

For the compound `Cn1ccnc1CCC1CCCCN1Cc1nccn1C` (centres undefined), the “Percent Effect” value is 23.43%. With `CCn1nc(C)c2nc(C)nc(NC3CCCC3)c21` the figure was -48.65%; with `CCN(Cc1ccco1)C(=O)C1=NN(c2ccccc2)C(=O)CN1`, 59.42%.

`COC(=O)c1cccc(C(=O)N2CCN(c3ccc(Cl)cc3)CC2)n1`: the “Percent Effect” value was found to be -128.8%. The figure for `COc1ccc(-n2cc(CNC(=O)c3cscn3)nn2)cc1` is -125.4%; for `O=C(c1cccc(CO)n1)N1CCCC1c1nc2cc(F)ccc2[nH]1` (centres undefined) it is -67.52%; for `CCn1nc(C)cc1C(=O)N1C[C@@H]2C[C@@H](c3noc(C)n3)O[C@@H]2C1` it is -70.6%. The figure for `CC(C)n1ncc2c1NC(=O)CC21C(=O)Nc2cc(Cl)cc(Cl)c21` (centres undefined) is -81.88%.

The record behind these values is ChEMBL document CHEMBL3988442, “University of Dundee, Small-Polar-MMV Screening Library” (2021).
